Test results as given in PubChem BioAssay AID1345085 (National Center for Advancing Translational Sciences (NCATS), 2018).
Records with an inconclusive call do not appear. Values without a mark were called inactive. Active and inactive are the calls of the source. Calls come from the whole dose curve; as a rule, active = well fitted cell-killing curve with a large enough effect; inconclusive = small, poorly fitted or top-dose-only effect, or effect the other way; inactive = no such curve, though single readings can be large or run the other way.
% is set by controls: 0 for no effect and ±100 for the full control effect; potency is the fitted concentration of half-maximal effect.
Note: nearly all actives have a fitted effect of over 55% in size.

These compounds were tested on SKOV3 (assay: Confirmatory qHTS for gynecologic anti-cancer compounds from libraries of approved drugs and bioactive compounds). Conditions: gynecologic cancer cell panel viability, ATPlite luminescence, 48 h; series mostly up to 57.6 µM; activity change, negative = viability loss: at the top concentration.
Method in brief: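 IC50 values derive from an ATPlite ATP-content luminescence assay following 48 h treatment at 37 C. Each compound ran as an 11-concentration, threefold series (57.5 uM to 0.977 nM); HEK 293T served as control line for selectivity index.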
`O=C(O)c1ccc(Nc2ncc3c(n2)-c2ccc(Cl)cc2C(c2c(F)cccc2F)=NC3)cc1` was tested, and the “activity change, negative = viability loss” value was -12.6%.
In the case of `Cn1c(=O)c(F)c(Nc2ccc(I)cc2F)c2c(=O)n(CC(O)CO)cnc21` (stereo not given), the Potency is reported as 0.485 µM (active).
For `O=C(c1ccc(F)c(F)c1Nc1ccc(I)cc1F)N1CC(O)([C@@H]2CCCCN2)C1`, the Potency was 6.11 µM (active).
`O=C(NOCC1CC1)c1ccc(F)c(F)c1Nc1ccc(I)cc1Cl` was tested, and the “activity change, negative = viability loss” value was -4.7%.
In the case of `CC(C)C[C@H](NC(=O)[C@H](Cc1ccccc1)NC(=O)c1cnccn1)B(O)O`, the Potency is reported as 3.06 µM (active).
For `Cc1cnc(Nc2ccc(CN3CCOCC3)cc2)nc1Nc1cccc(S(=O)(=O)NC(C)(C)C)c1`, the Potency was 4.85 µM (active).
For `CN1C2CCC1CC(OC(=O)[C@H](CO)c1ccccc1)C2` (stereo not given in full), the “activity change, negative = viability loss” value was -7.8%.
With `CNc1nc(Nc2ccc(C(=O)N3CCOCC3)cc2OC)ncc1Cl` the “activity change, negative = viability loss” value was 0.103%.
For `CCS(=O)(=O)c1cccc(-c2cc(C(=O)NC3CCN(C)CC3)c(C)c3[nH]c4ncc(C)cc4c23)c1`, the Potency was 4.76 µM (active).
In the case of `Nc1nc(Cl)nc2c1ncn2C1OC(CO)C(O)C1F` (stereo not given), the Potency is reported as 0.432 µM (active).
With `c1nc2nc(Nc3ccc(N4CCOCC4)cc3)nc(NC3CCCCC3)c2[nH]1` the “activity change, negative = viability loss” value was -28.5% [at 19.5 µM].
With `Cc1cc(Nc2nc(N[C@@H](C)c3ccc(F)cc3)c(C#N)cc2F)n[nH]1` the Potency was 7.69 µM (active).
In the case of `COc1cc2c(Nc3ccc(NC(=O)c4ccccc4)cc3)ncnc2cc1OCCCN1CCOCC1`, the “activity change, negative = viability loss” value is reported as -5.63%.
For `C=CC(=O)Nc1cc2c(Nc3ccc(F)c(Cl)c3)ncnc2cc1OCCCN1CCOCC1`, the Potency was 24.3 µM (active).
In the case of `CC(C)(C(=O)NCC(F)(F)C(F)(F)F)C(=O)NC1C(=O)Nc2ccccc2-c2ccccc21` (stereo not given), the “activity change, negative = viability loss” value is reported as 5.3%.
For `O=c1[nH]c(=O)n([C@H]2C[C@H](O)[C@@H](CO)O2)cc1Br`, the “activity change, negative = viability loss” value was 4%.
For `CCc1cccc(CC)c1NC(=O)N1Cc2[nH]nc(NC(=O)c3ccc(N4CCN(C)CC4)cc3)c2C1`, the “activity change, negative = viability loss” value was -10.9%.
With `O=c1cc(CN2CCOCC2)occ1OCCCCCSc1ccnc2cc(C(F)(F)F)ccc12` the “activity change, negative = viability loss” value was -9.95%.
In the case of `Cc1nc(N)ncc1-c1nc(N2CCOCC2)c2sc(C(C)(C)O)cc2n1`, the Potency is reported as 0.432 µM (active).
In the case of `CN(C)C/C=C/C(=O)Nc1cc2c(Nc3ccc(F)c(Cl)c3)ncnc2cc1OC1CCOC1` (stereo not given), the “activity change, negative = viability loss” value is reported as -33.4%.
In the case of `CC(C)CC(=O)Nc1n[nH]c2c1CN(C(=O)C1CCN(C)CC1)C2(C)C`, the “activity change, negative = viability loss” value is reported as 0.349%.
With `CN1CCN(c2cccc(Nc3nc4c(-c5ccc(S(C)(=O)=O)cc5)cccn4n3)c2)CC1` the “activity change, negative = viability loss” value was -10.2%.
For `CCCc1nn(C)c2c(=O)[nH]c(-c3cc(S(=O)(=O)N4CCN(C)CC4)ccc3OCC)nc12`, the “activity change, negative = viability loss” value was -2.11%.
`CC(=O)c1cnc2ccc(-c3cc(Cl)c(O)c(Cl)c3)nc2c1NC1CCC(CN(C)C)CC1` (stereo not given) was tested, and the Potency was 0.498 µM (active).
`COc1cc(N2CCC(N)CC2)ccc1Nc1ncc(Cl)c(-c2c[nH]c3ccccc23)n1` was tested, and the Potency was 21.7 µM (active).
For `CCN(CC)CCNC(=O)c1c(C)[nH]c(/C=C2\C(=O)Nc3ccc(F)cc32)c1C`, the Potency was 15.8 µM (active).
With `CC(C)Oc1ccc2c(=O)c(-c3ccccc3)coc2c1` the Potency was 21.7 µM (active).
In the case of `COc1cccc2c1C(=O)c1c(O)c3c(c(O)c1C2=O)C[C@@](O)(C(=O)CO)C[C@@H]3O[C@H]1C[C@H](N)[C@H](O[C@@H]2CCCCO2)[C@H](C)O1`, the Potency is reported as 0.685 µM (active).
With `COc1cc2c(cc1-c1c(C)noc1C)ncc1[nH]c(=O)n(C(C)c3ccccn3)c12` (stereo not given) the “activity change, negative = viability loss” value was -18.7%.
In the case of `CNCc1ccc(-c2[nH]c3cc(F)cc4c3c2CCNC4=O)cc1`, the “activity change, negative = viability loss” value is reported as 14.9%.
